GalR3 antag: antagonists of human GalR3 | O60755 | HEK293 GalR3-CNG cAMP membrane potential fluorescence; galR3 body fused to GalR1 C-terminus | inhibition, % at 3 µM | hit rate 0.44% among 360,000 | AID 651719;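 active means inhibition above the screen-wide average plus 3 SD, cut at about 13% in these data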;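 further: forskolin and galanin both at EC90 stimulate the cells; cAMP rise reported by CNG channel membrane potential dye signal; 0% = forskolin plus galanin with DMSO and 100% = forskolin alone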
SRC2 inh: human SRC2 (NCOA2) inhibition | hit rate 0.17% among 370,000 | AID 651957 | Q15596 | HEK293 GAL4-SRC2 luciferase reporter, luminescence | inhibition, % at 9 µM;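 active means inhibition above the mean inhibition of all tested compounds plus 3 SD, set per campaign, cut at about 52% in these data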;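 further: 0% = DMSO treated cells and 100% = cells given Gossypol at 36 µM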
SRC3 inh: human NCOA3 inhibition; Q9Y6Q9; HEK293 GAL4-SRC3 luciferase reporter, luminescence; inhibition, % at 3.6 µM; hit rate 0.17% among 360,000; AID 588352;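 active means inhibition above a per-campaign cutoff, the mean of all compounds plus 3 SD, cut at about 60% in these data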;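 further: 0% = DMSO-treated cells and 100% = gossypol-treated cells at 36 µM; higher means less SRC3-driven luciferase light from the GAL4 reporter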
NR5A2 inv ag: inverse agonists of human LRH-1 (NR5A2) | O00482 | HEK293T StAR-luciferase reporter, LRH-1 transfected, 24 h | inhibition, % at 3.6 µM | hit rate 0.13% among 360,000;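 active means inhibition above the mean inhibition of all tested compounds plus 3 SD, cut at about 73% in these data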;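 further: 0% = DMSO wells and 100% = reporter-only cells lacking LRH-1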
SRC1 inh: inhibits human SRC1 coactivator; Q15788; HEK293 GAL4-SRC1 luciferase reporter, luminescence; inhibition, % at 3.6 µM; hit rate 0.12% among 360,000; AID 588354;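 active means inhibition above the campaign mean plus 3 SD, with each screening campaign given its own cutoff, cut at about 60% in these data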;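 further: 0% = DMSO treated cells and 100% = gossypol at 36 µM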
COUP-TFII inh: inhibitors of human COUP-TFII (NR2F2). hit rate 0.7% among 370,000. inhibition, % at 8.6 µM. AID 686940. HEK293T NGFI-A luciferase reporter, luminescence;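 active means inhibition above a per-plate cutoff, mean inhibition of test wells between control levels plus 3 SD, cut at about 38% in these data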;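 further: cells cotransfected with COUP-TFII expression vector driving the NGFI-A reporter; 0% = median of COUP-TF2 test wells and 100% = reporter-only cells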
Active calls of the source: *; i = inactive; x = no result given. This is a sample that favours compounds with a hit; in the whole collection about 1.1% have one here.

SMILES	GalR3 antag	SRC2 inh	SRC3 inh	NR5A2 inv ag	SRC1 inh	COUP-TFII inh
N#CCC[C@H]1CC[C@]2(CCCN(Cc3ccc(Br)cc3)C2)O1	x	-4	x	x	x	-4
Cc1ccc2nc(-c3cc(-c4ccccc4)no3)cn2c1	-3	-32	-10	-134	-54	-23
CC(C)(C)c1ccc(NC(=O)c2cc(C3CCCN(S(=O)(=O)c4cccc5cccnc45)C3)on2)cc1 (stereo not drawn)	-9	-6	14	1	5	-11
O=C(CCCN1C(=O)/C(=C/c2ccccc2Cl)SC1=S)NNC(=O)c1ccc(Cl)cc1	3	58*	12	6	19	15
Cc1cc(C)c2sc(NNC(=O)c3ccc(S(=O)(=O)N4CCc5ccccc5C4)cc3)nc2c1	x	38	81*	70	70*	-19
Cc1nc2nc(-c3ccc(F)cc3)cn2nc1C	-8	-5	-101	-184	-112	-40
C[C@H]1[C@@H](NS(=O)(=O)c2ccccc2[N+](=O)[O-])CC[C@@]23CCCN2C(=O)CCC[C@@H]13	x	x	x	x	x	12
O=C1[C@@H]2Cc3c([nH]c4ccccc34)C(c3ccc([N+](=O)[O-])cc3)N2C(=O)CN1C1CC1 (stereo partly drawn)	-12	-8	69*	51	75*	26
O=S1(=O)c2ccc(Br)cc2OC[C@@H](Cc2ccccc2)N1Cc1cn(CC2CCCCC2)nn1	x	-51	x	x	x	-3
O=C1CCC[C@H]2C[C@H](NCc3ccc(Cl)c(Cl)c3)CC[C@]23CCCN13	x	x	x	x	x	8
Cc1nnc(SCc2nnc(-c3cccs3)o2)n1Cc1ccccc1	-4	-3	18	4	-16	19
COc1c(O)cc2c(c1O)[C@@H]1O[C@H](CO)[C@@H](O)[C@H](O)C1OC2=O (stereo partly drawn)	13*	-28	13	5	-10	0
O=C1CCCN1c1ccc(S(=O)(=O)NCCOc2ccccc2)cc1	-8	26	13	9	15	-3
C=C(C(=O)c1ccccc1)C(c1ccccc1)C(C)C(=O)c1ccccc1 (stereo not drawn)	0	38	28	5	14	-21
COc1ccc(OCC(C)CN2CCC(C(O)(c3ccccc3)c3ccccc3)CC2)cc1 (stereo not drawn)	x	-2	x	x	x	-2
Clc1ccc(N=NN2CCOCC2)cc1	-4	0	11	-12	1	0
COC(=O)COc1ccc(-c2nccc(-c3ccccn3)n2)cc1	-8	61*	26	-1	19	26
C=Cc1ccc(Cn2c(C)c(C(=O)NCc3ccc(Cl)c(Cl)c3)sc2=O)cc1	3	-54	-8	-5	-1	-10
CCOC(=O)c1cc2sccc2n1CC(=O)OC(C)C	-2	1	11	28	0	3
COc1ccc(/C=C/c2c([N+](=O)[O-])c(=O)n(C)c(=O)n2C)cc1OC	-2	-5	-24	-10	-15	-8
O=C(CSc1nnc(-c2cccnc2)n1-c1ccccc1)Nc1cccc2ccccc12	x	24	x	x	x	10
CCc1ccc(/C=C2\SC(=S)N(CCCC(=O)Nc3ccccn3)C2=O)cc1	-1	57*	14	-2	9	31
CCOC(=O)N1C(=O)C[C@](Sc2ccc(OC)cc2)(C(=O)N2CCN(C(C)=O)CC2)[C@H]1c1ccc(OC)cc1	x	0	x	x	x	-10
c1ccc(-c2cccc(-c3ccccn3)n2)nc1	x	x	84*	98*	81*	x
COc1cc(NS(C)(=O)=O)ccc1Nc1c2ccccc2nc2ccccc12	-4	-23	64*	46	62*	-63
SMILES	GalR3 antag	SRC2 inh	SRC3 inh	NR5A2 inv ag	SRC1 inh	COUP-TFII inh
COC(=O)C1CN(Cc2cn(CCOC(C)=O)nn2)CCS(=O)(=O)N1Cc1ccc(F)cc1 (stereo not drawn)	x	2	x	x	x	1
Nc1nc(N)c2c(ccc3c2ccn3Cc2cccc([N+](=O)[O-])c2)n1	-8	23	64*	55	65*	-10
O=C1C=CC2(C=C1)O[C@H](Cc1ccccc1)[C@@H](Cc1ccccc1)O2	0	54*	-190	71	-204	100*
CN(Cc1ccccc1)C1=CC(=[N+]2CCCCC2)CC(C)(C)C1	42*	-2	72*	84*	61*	75*
Cc1ccsc1/C=N/NC(=O)c1ccncc1	2	-28	1	1	1	-15
C[C@@H]1/C=C/CC(=O)N2[C@H](CC(=O)N[C@@H]1c1ccccc1)C[C@@H](C)[C@H]2c1ccccc1	x	14	x	x	x	17
Cc1ccc(NC(=O)c2ccc(C)cc2)cc1	-4	-62	-59	-118	-100	-44
C#CCN1CC(N2CCN(CCO)CC2)CS1(=O)=O (stereo not drawn)	x	-14	x	x	x	-22
COC(=O)Cn1c2ccc(Cl)cc2c2nc(C)sc21	-3	-15	23	-8	-12	15
Cc1nccn1CCCNC(=O)c1nc(Cn2cc([N+](=O)[O-])cn2)no1	13*	7	13	-1	8	7
C=CC[C@@H]1NN2C(=O)[C@@H](CCCC)[C@@H]3c4cc5ccccc5cc4C=NN3[C@@H]2c2cc3ccccc3cc21	x	-3	x	x	x	19
CC(NC(=O)CCc1nnc(-c2ccc(-c3ccccc3)cc2)o1)c1nc2ccccc2[nH]1 (stereo not drawn)	-9	67*	-7	4	-20	35
Cc1ccc2ccc3ccc(C)nc3c2n1	x	4	56	89*	53	21
Cc1cc(/C=C\c2ccc3cc(N(C)C)ccc3[n+]2C)c(C)n1-c1ccccc1	x	x	77*	77*	53	x
O=C(NCCc1c[nH]c2ccccc12)c1cc([N+](=O)[O-])cc([N+](=O)[O-])c1	-9	14	12	10	2	12
CCCC(=O)N1CCN(c2ccc(NC(=O)c3cc4ccccc4o3)cc2Cl)CC1	-2	41	76*	36	46	36
COc1ccccc1-c1nnc(Sc2nc([N+](=O)[O-])nn2C)o1	-4	65*	73*	75*	64*	12
CCCC(=O)Nc1nc(-c2ccc3c(c2)OCCO3)cs1	-2	-106	-96	-153	-92	-19
COc1cc2c(cc1OC)/C(=C/C(=O)c1ccc(F)cc1)NCC2	15*	-55	-21	11	-16	-5
O=C1C(Nc2ccccc2)=C/C(=N/S(=O)(=O)c2cccs2)c2ccccc21	x	x	87*	79*	85*	x
Cc1ccc(OCCOc2ccc(Cl)cc2Cl)c(Br)n1	x	x	x	x	x	-19
Nc1cc2ccncc2c2ccccc12	-14	40	60	66	67*	36
O=C(Nc1cccc2c1CCCC2)c1cc([N+](=O)[O-])ccc1Cl	-8	58*	22	18	28	17
CCOc1ccc(OCc2cccc(C(=O)Nc3ccc(CN4CCCCC4)cc3)c2)cc1	0	-78	-120	-154	-147	-47
